# Rab9 prom act: activators of Rab9 promoter | Huh7 Rab9 promoter-luciferase reporter, luminescence, 24 h | Potency, µM (doses to about 9.22 µM), for inactives: top-dose activation, negative = inhibition, most hits filed as activators | 320,000 tested, 2.8% active | AID 485297; further: % of control where 0% means no effect; nearly all actives have a fitted effect of over 60% in size
#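 Rab9 promoter-driven luciferase in stably transfected Huh7 cells; 1500 cells/well rested 2 h, exposed to compound in DMSO for 24 h at 37 °C, 5% CO2. Luminescence read 10 min after adding luciferase reagent at ambient temperature.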
# SMN2 splice up: increases expression of the SMN2 splice variant; 210,000 tested, 2.8% active; Potency, µM (titrated, usually from 46.1 µM), for inactives: at the top dose activity change, positive = activation, hits mostly activators; AID 1458; HEK293 SMN2-luciferase splicing reporter, luminescence, 30-36 h; further: % of control where 0% means no effect; nearly all actives have a fitted effect of over 55% in size
#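 HEK293 cells carry an SMN2 minigene-luciferase reporter in which exon 7 inclusion puts luciferase in frame. Cells were seeded at 2000 cells/well, attached for 10-12 hours, then exposed to compounds for 30-36 hours at 37C before ONE-Glo luminescence.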
# FLuc modulator: counter-screen for miR-21 project: firefly luciferase inhibitors or activators; P08659; purified FLuc, Km substrates, luminescence inhibition; Potency, µM (titrated, usually from 57.5 µM), for the others: top-dose activity change, negative = inhibition, usual class: inhibitors; 360,000 tested, 6.9% active; AID 588342;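 further: plate controls were vehicle for no effect and reference inhibitor for full effect; nearly all actives have a fitted effect of over 55% in size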
# Target sequence (P08659 whole entry, looked up): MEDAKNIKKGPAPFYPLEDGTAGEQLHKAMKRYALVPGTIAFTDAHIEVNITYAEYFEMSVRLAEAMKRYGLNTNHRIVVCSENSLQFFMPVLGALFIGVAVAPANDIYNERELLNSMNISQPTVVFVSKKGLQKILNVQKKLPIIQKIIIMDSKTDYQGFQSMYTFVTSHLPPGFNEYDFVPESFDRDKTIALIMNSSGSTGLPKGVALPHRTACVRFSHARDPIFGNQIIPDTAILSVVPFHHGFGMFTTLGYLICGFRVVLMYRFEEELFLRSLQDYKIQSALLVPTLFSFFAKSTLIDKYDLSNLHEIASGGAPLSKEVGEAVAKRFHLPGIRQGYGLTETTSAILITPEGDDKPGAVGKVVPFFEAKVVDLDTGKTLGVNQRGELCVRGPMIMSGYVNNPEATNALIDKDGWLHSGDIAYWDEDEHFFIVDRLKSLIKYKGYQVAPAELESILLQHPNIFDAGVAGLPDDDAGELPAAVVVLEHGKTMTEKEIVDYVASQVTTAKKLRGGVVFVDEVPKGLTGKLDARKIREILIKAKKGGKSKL
#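 Biochemical qHTS of compounds, final roughly 60 µM downward over six points, against 10 nM purified firefly luciferase using Km concentrations of substrates (10 uM D-luciferin, 10 uM ATP) in Tris acetate pH 7.5 buffer; luminescence output.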
# NPC1 promoter act: activates the NPC1 promoter; Huh7 NPC1 promoter luciferase reporter, 24 h; Potency, µM (top dose mostly 9.22 µM), for inactives: at the top dose activation, actives largely listed as activators; 320,000 tested, 2.4% active; further: % of control where 0% means no effect; nearly all actives have a fitted effect of over 60% in size
#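 Cells: Huh7 expressing luciferase under the NPC1 promoter, 1500/well. Seeded 2 h, compound added, incubated 24 h at 37 °C. Luciferase reagent, 10 min ambient, then luminescence.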
# ELG1 genotoxic: induces genotoxicity in HEK293T cells with luciferase-tagged ELG1; 330,000 tested, 1.3% active; Potency, µM (doses to about 46 µM), for the others: top-dose activity change, positive = activation, most hits filed as activators; AID 504466; HEK293T ELG1-luciferase reporter, luminescence, 16 h; further: % of control where 0% means no effect; nearly all actives have a fitted effect of over 60% in size
#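 DMSO vehicle served as control against compound-treated ELG1-luciferase HEK293T cells; exposure lasted 16 hr at 37 °C and 5% CO2, followed by ONE-Glo luminescence detection after 30 min.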
# Active calls of the source: *; ? = inconclusive; / = no result shown; [ ] = dose if it differs, or a comment. Most compounds without a hit are left out; they make up all but 7.5% or so of the library. The call rests on the fitted dose curve; in most records, active means well fitted curve in the direction sought with a large enough effect; inconclusive means small, poorly fitted or top-dose-only effect, or another doubt; inactive means no such curve, though single readings can be large; an effect the other way counts as inactive or inconclusive. Potency means the concentration at half of the fitted maximal effect.
SMILES,Rab9 prom act,SMN2 splice up,FLuc modulator,NPC1 promoter act,ELG1 genotoxic
Cc1ccc(O)c(NC(=O)/C=C/C(=O)O)c1,-3.0%,-18.2%,2.9%,-3.7%,0.8%
COC(=O)C1C(=O)c2c([nH]c(C(=O)OC3CCCC3)c2C)CC1C (configuration not stated),/,14.1µM*,2.39µM*,/,/
CCOc1cc(/C=C2\C(=O)N(c3ccc(C(N)=O)cc3)N=C2C)ccc1OC(=O)c1cccs1,6.0%,-2.9%,?,-1.4%,7.8%
Cc1ccnc(NC(=O)CNC(=O)COc2ccccc2)c1,7.3%,/,19µM*,13.5%,?
N#Cc1c2c(c(-c3ccccc3Cl)[nH]c1=S)CCCC2,0.2%,-16.9%,-18.1%,-1.3%,-0.6%
COc1ccccc1/C=N/N1C(=O)c2cccc3cccc(c23)C1=O,-2.6%,17.8%,0.4%,-2.6%,-0.2%
CCCC(=O)Oc1c(Sc2ccc(Cl)cc2)c(C)nn1-c1ccccc1,/,-4.4%,10.7µM*,/,/
O=c1oc2ccccc2cc1-c1cn2cccnc2n1,0.562µM*,4.47µM*,4.26µM*,1µM*,?
COc1ccc(C(=O)Nc2nc(CC(=O)NCCc3ccccc3)cs2)cc1,29.7%,/,4.78µM*,23.9%,-7.6%
O=c1[nH]c(=S)n(-c2cccc(C(F)(F)F)c2)c(O)c1C=NCCN1CCNCC1,0.0%,/,1.3%,-0.7%,-2.8%
O=C(Nc1ccc2nc(-c3ccco3)[nH]c2c1)c1ccco1,?,23.7%,7.57µM*,?,16.4µM*
O=C(OCc1cccc([N+](=O)[O-])c1)c1ccc2ccccc2n1,-2.6%,12.5%,26.9µM*,-28.9%,2.6%
Cc1ccc(NC(=O)Cn2nnc(-c3ccc4c(c3)OCO4)n2)cc1F,3.9%,/,2.2%,-0.9%,-0.8%
O=C1/C(=C/c2ccccc2)N=C(N2CCOCC2)N1c1cccc(Cl)c1,-9.9%,-36.8%,-0.9%,-6.9%,-4.8%
O=C(NC1CCCC1)c1cc(-c2cccs2)on1,2µM*,?,4.78µM*,1.58µM*,9.2µM*
Cc1cc(C(=O)O)c(C)n1-c1ccccc1,-1.0%,-10.2%,5.5%,3.7%,1.1%
O=C(N/N=C/c1cn(-c2cccs2)nc1-c1ccccc1)c1ccccc1Cl,-2.8%,20µM*,12µM*,5.9%,5.1%
Cc1ccc2c(c1)COc1c3ccc(C(=O)N4CCCCC4)cc3nn1-2,?,/,3.79µM*,3.16µM*,?
C=CCNC(=O)c1ccc(-c2cccc([N+](=O)[O-])c2)o1,?,22.4µM*,?,?,?
CC(C)c1ccc2[nH]c(O)c(N=NC(=O)c3cccc(S(=O)(=O)Nc4ccccc4Cl)c3)c2c1,24.7%,-2.3%,-6.9%,8.9%,9.1%
CCc1ccc(-n2c(C)cc(/C=N/NC(=O)c3ccncc3)c2C)cc1,-1.4%,-15.4%,12µM*,3.7%,-11.3%
COc1ccc(/C=N/NC(=S)Nc2ccccc2[N+](=O)[O-])cc1O,-2.3%,?,0.426µM*,22.4%,5.17µM*
c1ccc2sc(Sc3ncnc4sccc34)nc2c1,-14.7%,?,0.953µM*,-6.9%,0.2%
O=C1c2cccc3cccc(c23)C(=O)N1OS(=O)(=O)c1ccc(Br)cc1,-0.2%,-10.8%,-10.6%,-4.5%,1.2%
CCc1nnc(NS(=O)(=O)c2ccc(NC(=O)/C=C/c3ccccc3Cl)cc2)s1,-15.1%,9.3%,19µM*,0.2%,0.2%
SMILES,Rab9 prom act,SMN2 splice up,FLuc modulator,NPC1 promoter act,ELG1 genotoxic
O=C(Nc1ccccc1)Nc1ccc(Br)cc1F,?,12.6µM*,?,?,13.8%
CC(C)c1ccc(/C=C/C(=O)NCc2ccc(S(N)(=O)=O)cc2)cc1,18.1%,-30.6%,13.5µM*,-2.4%,0.7%
Cc1cnc(C(=O)Nc2nnc(SCc3c(Cl)cccc3Cl)s2)cn1,-11.3%,-13.1%,1.2%,0.9%,4.4%
O=C(CN1C(=O)NC2(CCCC2)C1=O)OCc1ccccc1F,2.7%,/,-1.8%,-3.1%,0.7%
Cc1ccc(O)c(NC(=S)NC(=O)c2ccccc2Cl)c1,3.6%,?,16.9µM*,12.9%,9.1%
COc1cccc(OCc2ccc(Cl)cc2)c1C#N,0.562µM*,/,0.536µM*,0.708µM*,?
COCCN(CCOC)S(=O)(=O)c1ccc(C(=O)Nc2ccncc2)cc1,-2.3%,/,1.0%,-2.6%,2.2%
COc1ccccc1NC(=O)c1ccc(Br)c(S(=O)(=O)N2CCCC2)c1,-10.9%,/,?,0.3%,-14.9%
CCCOc1ccc(/C=N/NC(=S)Nc2ccccc2[N+](=O)[O-])c(O)c1,-15.9%,-86.6%,3.38µM*,3.0%,?
Cc1ccn2cc(-c3cnoc3C)nc2c1,?,2.3%,?,28.0%,?
Cc1scc(C(=O)Nc2ccon2)c1-c1ccccc1,-2.2%,13.1%,2.2%,0.0%,-8.7%
COc1ccccc1N1CCN(C(=O)C2CCN(S(=O)(=O)c3cccc4nonc34)CC2)CC1,/,/,0.0%,/,/
COc1cc(OC)cc(C(=O)Nc2ccccc2-c2nc3ccccc3s2)c1,/,-12.8%,-4.1%,/,/
COc1ccc(-c2nc(/C=C3\C(C)=Nc4ccccc43)c(O)o2)cc1,-4.7%,-1.9%,?,-3.3%,3.1%
Cc1cccc(N2CCN(C(=O)Cn3nc(C)c4sc5ccccc5c4c3=O)CC2C)c1 (configuration not stated),/,/,-0.4%,/,/
O=C(COC(=O)/C=C/c1ccccc1[N+](=O)[O-])NCC(F)(F)F,6.9%,-8.1%,-3.9%,1.3%,-0.4%
COC(=O)c1ccccc1-n1cc2c(c1-c1cccc(C)c1)c(=O)n(C)c(=O)n2C,/,10.1%,6.8%,/,/
CCCCNC(=O)C1COc2ccccc2O1 (configuration not stated),-1.8%,29.8%,5.0%,6.2%,3.9%
O=C(/C=C/c1ccc(F)cc1)N1CCCN(C(=O)/C=C/c2ccc(F)cc2)CC1,17.5%,-10.8%,?,3.0%,0.4%
